Screening results as filed in PubChem BioAssay.
The list is not random: actives were taken first. Their share in the collection is about 3.5%.
BoNT-A LC inh2: blocks Botulinum neurotoxin A light chain protease. multiplex microsphere protease substrate cleavage, flow cytometry. inhibition, % at 10 µM. 0.17% of 360,000 active. AID 588499
Vc quorum ag: inducers of Vibrio cholerae quorum light production without autoinducers. activation, % at 18.7 µM. V. cholerae BH1578 lux reporter, luminescence, 6 h. 0.16% of 350,000 active; in the data active means activation mostly above about 9.7%, no sharp cut-off; inconclusive means no clear call, values can overlap the other calls; inactive means mostly below about 3.7%
Autofluor counter: flagged as autofluorescent in microsphere protease counterscreen; AID 624483; fluorescence intensity (test concentration not listed); 3.1% of 360,000 active; compound autofluorescence counterscreen, microsphere flow cytometry; hits give high values; in the data active means fluorescence intensity above about 16000; inconclusive means no clear call, values can overlap the other calls
Anthrax LF inh2: blocks Bacillus anthracis lethal factor protease; P15917; multiplex microsphere protease cleavage assay, LF; inhibition, % at 10 µM; 0.12% of 360,000 active; AID 588501
Target sequence (P15917 whole entry, looked up): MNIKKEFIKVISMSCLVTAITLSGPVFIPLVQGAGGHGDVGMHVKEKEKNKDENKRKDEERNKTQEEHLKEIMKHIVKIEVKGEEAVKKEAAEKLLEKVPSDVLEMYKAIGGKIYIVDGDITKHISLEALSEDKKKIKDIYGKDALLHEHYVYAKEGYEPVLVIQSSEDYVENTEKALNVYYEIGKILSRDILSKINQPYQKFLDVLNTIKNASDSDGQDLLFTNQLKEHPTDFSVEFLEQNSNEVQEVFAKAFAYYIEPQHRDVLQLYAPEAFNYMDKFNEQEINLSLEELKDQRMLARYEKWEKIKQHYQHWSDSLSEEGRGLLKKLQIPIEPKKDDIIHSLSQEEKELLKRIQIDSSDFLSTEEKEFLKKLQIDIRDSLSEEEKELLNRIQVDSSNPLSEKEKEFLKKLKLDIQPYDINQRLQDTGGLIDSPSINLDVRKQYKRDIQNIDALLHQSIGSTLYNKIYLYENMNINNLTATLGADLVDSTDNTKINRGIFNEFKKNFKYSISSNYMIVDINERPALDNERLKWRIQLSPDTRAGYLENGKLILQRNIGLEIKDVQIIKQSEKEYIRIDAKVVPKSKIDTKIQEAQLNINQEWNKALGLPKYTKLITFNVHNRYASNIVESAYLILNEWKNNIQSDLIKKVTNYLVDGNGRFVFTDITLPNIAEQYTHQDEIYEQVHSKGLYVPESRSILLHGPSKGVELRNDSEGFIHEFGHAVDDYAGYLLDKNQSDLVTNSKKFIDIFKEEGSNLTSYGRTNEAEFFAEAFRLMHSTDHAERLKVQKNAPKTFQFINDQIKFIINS
BoNT-F LC inh: BoNT F light chain protease inhibition | Multiplex microsphere protease cleavage assay, flow cytometry | inhibition, % at 10 µM | 0.22% of 360,000 active; in the data active means inhibition above about 35%, passing the limit was not always enough; inconclusive means no clear call, values can overlap the other calls
A number is an active result; – = inactive; ? = inconclusive. Unless noted, no stated cut-off is given here; in the data, active means inhibition above about 30%; inconclusive means no clear call, values can overlap the other calls; inactive means below that.

SMILES	BoNT-A LC inh2	Vc quorum ag	Autofluor counter	Anthrax LF inh2	BoNT-F LC inh
CCCCOc1ccc(-c2nnn(CC(=O)NCCc3c[nH]c4ccccc34)n2)cc1	?	–	23887	–	–
Cn1c(N)c(C(=O)COC(=O)CNC(=O)c2ccccc2F)c(=O)n(C)c1=O	–	–	–	–	–
O=C(CCC1COc2ccccc2O1)Nc1ccccn1 (stereo unspecified)	–	–	–	–	?
COCCN1C(=O)/C(=C/c2ccc(N3CCCC3)cc2)SC1=S	–	–	18513	–	–
C=CCn1c(N)c(C(=O)N2CCN(C)CC2)sc1=S	–	–	22789	–	–
COCc1cc(C)nc(SCC[N+](C)(C)CC(=O)c2ccccc2)c1C#N	–	–	–	–	–
O=C(COC(=O)c1ccc(=O)[nH]c1)Nc1cccc(S(=O)(=O)N2CCOCC2)c1	–	–	–	–	–
Cc1ccccc1/C(N)=N/OC(=O)/C=C/c1ccccc1	–	–	22804	–	–
CCN1/C(=C/C=C/c2sc3ccccc3[n+]2CC)Sc2ccccc21	32	–	–	–	–
C(/C=C/c1ccccc1)=N/N1CCN(c2ccccc2)CC1	?	–	17556	–	–
CCCNC(=O)C1CCC(CNS(=O)(=O)c2ccc3c(c2)N(C(C)=O)CCO3)CC1 (stereo unspecified)	–	–	–	–	–
O=C(CCCc1nc(-c2ccccc2)no1)NCc1cccnc1	?	–	24495	–	–
Cc1cccc(S(=O)(=O)N/N=c2\sc3ccccc3n2C)c1	–	–	–	–	–
CCOC(=O)Nc1ccc(S(=O)(=O)NCCCN2CCOCC2)cc1	–	–	17393	–	–
COC(=O)N1C(=O)[C@@](c2ccccc2)(C2CCCCC2)N1C(=O)OC	–	–	–	–	–
Cc1cc(Cl)c(S(=O)(=O)NCc2cccnc2)cc1OCC(=O)NC1CCCCC1	–	–	–	–	–
CCOC(=O)c1ccc(N2C(=O)CC(N3CCN(Cc4ccccc4)CC3)C2=O)cc1 (stereo unspecified)	–	–	–	–	–
O=c1cc(NCc2ccco2)c2ccccc2o1	–	25.8	–	–	–
CCCNC(=O)c1cc(OC)c(OC)cc1[N+](=O)[O-]	?	–	24245	–	–
O=C1NC2(CCCC2)N=C1c1ccc(Cl)cc1	–	–	23960	–	–
COc1ccc(-c2nn3c(-c4cccc(C)c4)nnc3s2)cc1OC	–	–	16794	–	–
CCOc1ccc(-n2c(N)c(C(=O)N3CCN(C)CC3)sc2=S)cc1	–	–	–	–	–
CCOc1cc(C(=O)OCC(=O)c2c(N)n(C)c(=O)n(C)c2=O)cc(OCC)c1OCC	–	–	22161	–	–
CN(C)c1ccc(NC(=O)CSc2nnc(-c3cccs3)n2Cc2ccco2)cc1	?	–	22600	–	–
COc1ccc(-c2cc(=O)n(-c3nc4ccccc4[nH]3)[nH]2)cc1	?	–	23993	–	–
SMILES	BoNT-A LC inh2	Vc quorum ag	Autofluor counter	Anthrax LF inh2	BoNT-F LC inh
COc1ccccc1NS(=O)(=O)c1ccc(NC(C)=O)cc1	–	–	18703	–	–
COc1ccccc1N1CCN(CC(=O)Nc2c(C)n(C)n(-c3ccccc3)c2=O)CC1	–	–	–	–	–
Cc1ccc(S(=O)(=O)N2CCN(S(=O)(=O)c3ccccc3Br)CC2)cc1	–	–	–	–	–
O=C(CN1C(=O)NC2(CCCc3ccccc32)C1=O)NCc1ccc(Cl)cc1Cl (stereo unspecified)	–	–	–	–	–
Cc1ccc(C(=O)N2CCN(c3ccc(N4CCOCC4)nn3)CC2)cc1	–	–	–	–	–
O=C(Cn1ccc2ccccc2c1=O)NCC(=O)N1CCCCC1	–	–	–	–	–
Nc1nnnn1/N=C/c1ccccc1Cl	–	–	–	–	–
CC(=O)Nc1ccc(-c2nnc(SCC(=O)n3c4c(c5ccccc53)CCCC4)n2C)cc1	–	–	–	–	–
O=S(=O)(Nc1ccc(Cc2ccncc2)cc1)c1ccc(Cl)c(Cl)c1	–	–	16421	–	–
Cc1ccc(C(=O)O)cc1-c1ccc(/C=C2/NC(=O)N(c3ccccc3)C2=O)o1	–	–	23411	–	–
COc1ccc(OC)c(NC(=O)CSCC(=O)O)c1	–	17	–	–	–
O=C(CCc1nc(-c2ccccc2)no1)NCCc1ccccc1	–	–	22301	–	–
CCN(CC)C(=O)c1cn(CCC#N)nc1-c1ccc(F)cc1	–	–	–	–	–
O=C1NCCN1C(=O)c1ccco1	–	–	22557	–	–
CC(NC(=O)Nc1ccc2c(c1)OCO2)C1CCCO1 (stereo unspecified)	–	–	23219	–	–
O=C(N(c1ccccc1)c1ccccc1)n1ccnc1	–	–	21662	–	–
N#Cc1c(N)c(C(=O)c2ccccc2)n2c1CCC2	–	–	23949	–	–
CCC(/C=C1\Sc2ccc(OC)cc2N1CCO)=C\c1sc2ccc(OC)cc2[n+]1CCO	40	–	–	–	–
O=C(Nc1ccc(OC(F)F)cc1)c1cc(S(=O)(=O)N2CCOCC2)ccc1F	–	–	–	–	–
Cn1c(=O)[nH]c(=O)c2c1nc(CN1CCOCC1)n2Cc1ccccc1	–	–	–	–	–
